Reference: PubChem BioAssay (Tox21)
Results filed as inconclusive are left out. Values without a mark were called inactive. Calls come from the whole dose curve; as a rule, active = well fitted activation curve with a large enough effect in the signal ratio in the repeat runs (not every such curve was filed as active); inconclusive = weak or mixed curves; inactive = flat fitted curve, though single readings scatter; the % refers to the signal ratio.

assay: qHTS assay to identify small molecule agonists of H2AX (AID 1224845); details: CHO-K1 phospho-H2AX Ser139 HTRF, 3 h; series mostly up to 154 µM; activation (H2AX phosphorylation): at the top concentration
Source text: National Center for Advancing Translational Sciences [NCATS]
NIH Chemical Genomics Center [NCGC]
U.S. Environmental Protection Agency [EPA]
National Institutes of Environmental Health Sciences [NIEHS]
National Toxicology Program [NTP]
U.S. Food and Drug Administration [FDA]
HTRF phospho-H2AX (Ser139) assay (Cisbio Bioassays, US) enables the quantitative detection of the histone variant H2AX when phosphorylated on serine 139. When double-stranded DNA breaks, either by ionizing radiation or endogenous physiological processes, H2AX becomes phosphorylated at Ser139. This phospho-Ser139 serves as a sensitive biomarker for the detection of such breaks, localizing the site of DNA repair. So, HTRF phospho-H2AX Ser139 is a pertinent assay to study genome stability, the cell cycle, DNA repair, and it serves as a biomarker for cancer, and to understand aging. Wild type CHO-K1 cells were used to identify the inducers of Phospho-H2AX Ser 139 from the Tox21 10K compound collections.
Tox21 Assay Protocol Summary:
The CHO-K1 cells suspended in culture medium containing 10% FBS were dispensed at 1000 cells/ 3 ul/well in 1536-well white wall/solid bottom plates (Greiner Bio-One North America, NC) using a Multidrop Combi (Thermo Fisher Scientific Inc., Waltham, MA). After the assay plates were incubated at 37C overnight, 23 nl of compounds at 15 concentrations (from 5-48 columns) or positive control (from 1 to 4 columns) were transferred to the assay plates using a Pintool station (Wako, San Diego, CA) into each well resulting in a final DMSO concentration of 0.76%. After 3hr incubation at 37C, 1 uL/well Supplemented Lysis buffer (diluted 100 fold blocking reagent in lysis buffer) (HTRF Phospho-H2A.X (S139) Assay kit from Cisbio US Inc., Bedford, MA) was added using a Flying Reagent Dispenser (FRD) (Aurora Discovery, CA). After 10sec spin at 1000 rpm in a plate centrifuge, the assay plates were incubated at room temperature for 30 min. Then followed by the addition of 1 uL/well detection buffer (containing a mixture of two antibodies, one labeled with cryptate, Anti pH2AX (S139)-K and another labeled with d2, Anti H2AX-d2) using FRD. After incubation at room temperature for 24 hr, the time resolved fluorescence at excitation 320 nm and emissions at 665 nm and 620 nm was measured using an Envision plate reader (PerkinElmer, Waltham, MA).
% is set by controls: 0 for no effect and ±100 for the full control effect.

Going from `CCCCCCCCCC(C)=O` to `CCCCCCCCC(=O)Cl`, the “activation (H2AX phosphorylation)” value rises from -1.19% to -0.364%.

Compared with `N#Cc1ccc(C(=O)O)cc1`, `N[C@@H](CCC(=O)Nc1ccc([N+](=O)[O-])cc1)C(=O)O` is lower in “activation (H2AX phosphorylation)” value: -0.398% for the first, -1.69% for the second.

First: CCC(C)(CCC(C)C)C(=O)O (stereo not given)
Second: CC(C)CC(=O)O
The “activation (H2AX phosphorylation)” value of the first is higher: 1.63% for the first, 0.815% for the second.

Going from `O=C(/N=N/C(=O)OCc1ccccc1)OCc1ccccc1` to `O=C(O)C(=O)Cc1ccccc1`, the “activation (H2AX phosphorylation)” value falls from 0.116% to -2.84%.

Compared with `O=C1c2ccccc2C(=O)c2cc(S(=O)(=O)O)ccc21`, `C[C@@H](Oc1ccc(CNC(=O)c2cccnc2Oc2ccc3c(c2)OCO3)c(F)c1)C(=O)O` is higher in “activation (H2AX phosphorylation)” value: -4.78% for the first, -0.503% for the second.

Going from `C=CC(OCC)OCC` to `CCC(CC)CO`, the “activation (H2AX phosphorylation)” value falls from 0.235% to -0.868%.

Going from `C[Si](C)(C)C` to `CC(C)=O`, the “activation (H2AX phosphorylation)” value rises from 0.591% to 1.74%.

Compared with `CCCCCCN`, `CCCCNC1CC(C)(C)NC(C)(C)C1` is lower in “activation (H2AX phosphorylation)” value: 0.275% for the first, -0.524% for the second.

First: Nc1ccc([N+](=O)[O-])c(N)c1
Second: Cc1ccc(C=O)cc1C
The “activation (H2AX phosphorylation)” value of the first is lower: 0.119% for the first, 4.18% for the second.

Compared with `O=S(=O)(O)CCN1CCN(CCO)CC1`, `CN(C)CCOCCO` is lower in “activation (H2AX phosphorylation)” value: -2.11% for the first, -2.76% for the second.

First: CC(C)CCCCOC(=O)c1ccccc1C(=O)OCCCCC(C)C
Second: CN(C)c1ccc(C=O)cc1
The “activation (H2AX phosphorylation)” value of the first is higher: -1.05% for the first, -2.05% for the second.

Compared with `COc1ccc(C2CNC(=O)C2)cc1OC1CCCC1` (stereo not given), `NS(=O)(=O)c1cc2c(cc1Cl)CN(C1CCCCC1)C2=O` is higher in “activation (H2AX phosphorylation)” value: -1.77% [at 70.9 µM] for the first, -0.699% [at 70.9 µM] for the second.

Going from `O=C(NCC(O)CO)c1c(I)c(C(=O)NCC(O)CO)c(I)c(N(CCO)C(=O)CO)c1I` (stereo not given) to `CC(=C(CCOC(=O)C(C)C)SSC(CCOC(=O)C(C)C)=C(C)N(C=O)Cc1cnc(C)nc1N)N(C=O)Cc1cnc(C)nc1N`, the “activation (H2AX phosphorylation)” value falls from -1.21% [at 70.9 µM] to -1.82% [at 70.9 µM].

Going from `NNc1nnc(NN)c2ccccc12` to `Cc1cccc(C)c1NC(=O)c1ccccc1C(=O)O`, the “activation (H2AX phosphorylation)” value falls from 2.27% [at 70.9 µM] to -0.122% [at 70.9 µM].

Going from `O=C(CCN1CCN(CCO)CC1)N1c2ccccc2Sc2ccc(C(F)(F)F)cc21` to `O=C(NCCN1CCOCC1)c1ccc(Cl)cc1`, the “activation (H2AX phosphorylation)” value rises from -2.74% [at 70.9 µM] to -1.5% [at 70.9 µM].

First: CCN1CCc2nc(N)oc2CC1
Second: Cc1ccsc1/C=C/C1=NCCCN1C
The “activation (H2AX phosphorylation)” value of the first is higher: 0.135% [at 70.9 µM] for the first, -0.994% [at 70.9 µM] for the second.

Going from `Cc1cc(C(C)(C)C)c(O)c(C)c1CC1=NCCN1` to `CCN(C)C(=O)Oc1cccc([C@H](C)N(C)C)c1`, the “activation (H2AX phosphorylation)” value rises from -2.19% [at 70.9 µM] to -0.502% [at 70.9 µM].

Compared with `COc1ccc2c(c1)C(=O)N(CCc1ccc(S(=O)(=O)NC(=O)NC3CCCCC3)cc1)C(=O)C2(C)C`, `O=C(OCC1(COC(=O)c2cccnc2)CCCC(COC(=O)c2cccnc2)(COC(=O)c2cccnc2)C1O)c1cccnc1` is lower in “activation (H2AX phosphorylation)” value: 1.19% [at 70.9 µM] for the first, -0.0362% [at 70.9 µM] for the second.

Going from `Cc1[nH]cnc1-c1ccc(Cl)cc1` to `NCCS`, the “activation (H2AX phosphorylation)” value rises from -0.566% [at 70.9 µM] to 0.835% [at 70.9 µM].

First: N[C@@H](COP(=O)(O)O)C(=O)O
Second: Oc1cn2c(n1)Nc1ccc(Cl)c(Cl)c1C2
The activation (H2AX phosphorylation) of the first is lower: -3.89% [at 31.6 µM] for the first, -0.0397% [at 31.6 µM] for the second.
